For 36 compounds, composite Z-score and composite z-score results are on record in PubChem BioAssay.

Molecules are shown by their SMILES. Activity calls are given as the source filed them.

The first test in a line: probe aXIP binding to arrayed compounds – biochemical, NeuroSMM set, 635/667 nm fluorescence, primary screen (AID 1119).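 Further: probe is the protein aXip251-270 applied at 1 µg/mL to compound-printed slides; binding of probe to printed compounds measured as 667 nm fluorescence plus signal to noise.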 Particulars: small-molecule microarray, higher = more signal, called active from +8 up or from −8 down.
With `CCOC(=O)[C@H]1C/C=C/C[C@H](C(=O)OCC)C(=O)O[C@H]2[C@@H](OC)O[C@H](CO)[C@@H](OC(=O)Nc3ccc(Br)cc3)[C@@H]2OC1=O`, the composite Z-score is 0.285 (inactive).

With `CO[C@@H]1COC(=O)[C@@H]2CCCN2C(=O)CC=C[C@@H](C)[C@H](OC)COC(=O)[C@@H]2CCCN2C(=O)CC=C[C@H]1C`, the composite Z-score is -0.286 (inactive).

On to `COCCOC(=O)N1C(=O)[C@@]2(c3cc(C#CCCO)ccc31)[C@H](c1ccc(O)cc1)N1[C@H](c3ccccc3)[C@H](c3ccccc3)OC(=O)[C@H]1[C@@H]2C(=O)Nc1nc2ccccc2s1`, for which the composite Z-score was -0.0844 (inactive).

With `COc1cc2c(cc1OC)CN(C(=O)[C@@H]1[C@H]3C(=O)O[C@H](c4ccccc4)[C@H](c4ccccc4)N3[C@H](c3ccccc3OCCO)[C@@]13C(=O)Nc1ccccc13)CC2`, the composite Z-score is -0.316 (inactive).

Consider `COc1ccc([Si](C)(C)[C@H]2[C@H](CCO)O[C@@]3(C(=O)N(Cc4ccc(N5CCCCC5=O)cc4)c4ccccc43)[C@@H]2C)cc1`, for which the composite Z-score was -0.247 (inactive).

With `CCCCO[C@H]1C[C@H]2C(Br)=C[C@@]1(CO)C(=O)[C@]21CO1`, the composite Z-score was -0.442 (inactive).

`CCOC(=O)C[C@H]1[C@H](OC(=O)c2ccccc2-c2ccccc2)[C@@H](NC(=O)C2CCCCC2)c2cc(OCCCO)ccc2N1C(=O)c1ccccc1`: the composite Z-score was 0.909 (inactive).

With `CO[C@H]1COC(=O)[C@H](C)NC(=O)CC=C[C@@H](C)[C@H](NS(=O)(=O)c2ccc(C)cc2)COC(=O)[C@@H](OCc2ccccc2)C=C[C@@H]1C`, the composite Z-score was 0.0585 (inactive).

Take `CC(C)CNC(=O)[C@@]1(C)c2ccccc2C(=O)N(Cc2ccc(OC(F)(F)F)cc2)[C@H]1c1ccc(CO)cc1`: the composite Z-score is 0.416 (inactive).

On to `CC(C)C[C@@H]1NC(=O)[C@H]2C[C@@H](C(=O)NCCCCCC[N+](C)(C)C)[C@@H](c3ccc(O)cc3)N2C1=O`, for which the composite Z-score is 0.448 (inactive).

In the case of `C=CC[C@@]1(C(=O)NCC(O)CO)N=C(c2ccc(OCCCO)cc2)O[C@@H]1c1ccccc1CN=[N+]=[N-]` (some centres not stated), the composite Z-score was 0.536 (inactive).

The nature of the next test: probe aNOTCH3 binding on compound microarray – biochemical, small-molecule microarray, 635/667 nm fluorescence, primary screen (AID 1120).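 Further: probe is a biotin-tagged antibody raised against NOTCH3 rather than NOTCH3 protein; score merges spot fluorescence near 667 nm with spot signal to noise.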 Particulars: higher = more signal.
Take `COCCOC(=O)N1C(=O)[C@@]2(c3cc(C#CC4(O)CCCCCC4)ccc31)[C@H](C(=O)N1CCCCCCC1)[C@H]1C(=O)O[C@H](c3ccccc3)[C@H](c3ccccc3)N1[C@@H]2c1ccc(O)cc1`: the composite z-score worked out at 0.885.

Compound `C=CCC(OC(C)=O)[C@@H]1[C@@H](N(Cc2cc3ccccc3o2)C(=O)Cc2ccc(F)cc2)c2cc(OCCCO)ccc2N1C(=O)c1ccc(-c2ccccc2)cc1` (some centres not stated) yielded a composite z-score of -0.0881.

`O=C(CS)NCCCCCNC(=O)[C@H]1C[C@H]2C(=O)N[C@@H](Cc3ccccc3)C(=O)N2[C@H]1c1ccc(O)cc1`: the composite z-score is 0.114.

As for `CO[C@H]1COC(=O)CC=C[C@@H](C)COC(=O)[C@@H](C)NC(=O)CC=C[C@@H]1C`, the composite z-score is -0.0345.

`CCC(=O)[C@]12O[C@@]3([C@@H]4C(=O)OCC[C@@H]41)N(Cc1ccccc1)C(C)=C(C(=O)OC)[C@@H](c1ccccc1)N3C2=O` came in with a composite z-score of -0.207.

As for `C[C@]1(C(=O)NCCN2CCOCC2)c2ccccc2C(=O)N(Cc2ccccc2)[C@H]1c1ccc(CO)cc1`, the composite z-score was -0.257.

`CC[C@H]1C2=C3C(CC[C@H]4C(OC)OC[C@](C)([C@@H]34)N(C(=O)OC(C)(C)C)C2)C(CO)C1CO` (some centres not stated): the composite z-score was 0.619.

For the compound `O=C1c2ccccc2[C@@]2(Cc3ccccc3N(CC(F)(F)F)C2=O)[C@H](c2ccc(CO)cc2)N1C1CCCCC1`, the composite z-score amounted to 0.157.

In the case of `C=C(C(=O)CC[C@H](OC(=O)c1ccccc1-c1ccccc1C(=O)O)c1ccc(CO)o1)C(C)C`, the composite z-score is -0.068.

Consider `CC1=C([C@H](O)CCc2ccccc2)[C@H](CO)[C@@H]2C(=O)N(Cc3ccccc3)C(=O)[C@@H]2C1`, for which the composite z-score is 0.0349.

`O=C1O[C@H](c2ccccc2)[C@H](c2ccccc2)N2[C@H]1[C@@H](C(=O)NC[C@H](O)c1ccccc1)[C@]1(C(=O)Nc3ccc(C#CC4=CCCCC4)cc31)[C@H]2c1ccc(OCCO)cc1` displayed a composite z-score of 0.141.

`COc1cc(Cc2cc3c(c(CCc4ccccc4)n2)[Si](C(C)C)(C(C)C)OC3)cc(OC)c1OC` yielded a composite z-score of -0.0697.

`CO[C@H]1O[C@H](CO)[C@@H](OC(=O)CCc2ccccc2)[C@@H]2OC(=O)[C@H](Cc3cccc(Br)c3)C/C=C/C[C@@H](Cc3cccc(Br)c3)C(=O)O[C@@H]12` registered a composite z-score of -0.15.

For `Cc1ccc(S[C@]2(C(=O)NCCCN(C)C)CC(=O)N(C3CCCCC3)[C@@H]2c2ccc(CO)cc2I)cc1`, the composite z-score worked out at 0.0836.

`COC(=O)[C@@]1(Cc2ccccc2CN=[N+]=[N-])N=C(c2ccc(OCCCO)cc2)O[C@H]1c1ccccc1N=[N+]=[N-]` had a composite z-score of -0.0164.

`CO[C@@H]1COC(=O)[C@H](C)NC(=O)CC=C[C@@H](C)[C@H](OC)COC(=O)[C@H](C)NC(=O)CC=C[C@H]1C` showed a composite z-score of -0.226.

Regarding `COCCOC(=O)N1C(=O)[C@@]2(c3cc(C#CCNC(N)=O)ccc31)[C@H](c1ccc(OCCO)cc1)N1[C@H](c3ccccc3)[C@H](c3ccccc3)OC(=O)[C@H]1[C@@H]2C(=O)Nc1nc2ccccc2s1`, the composite z-score is -0.124.

The compound `C=CC[C@@]1(C(=O)N2CCOCC2)N=C(c2ccc(OCCCO)cc2)O[C@@H]1c1ccccc1` returned a composite z-score of -0.223.

The compound `COc1cc2c(cc1OC)CN(C(=O)[C@H]1[C@@H]3C(=O)O[C@@H](c4ccccc4)[C@@H](c4ccccc4)N3[C@@H](c3ccc(O)cc3)[C@]13C(=O)Nc1ccc(C#CC4(O)CCCCCC4)cc13)CC2` came in with a composite z-score of 0.974.

For `O=C/C=C/c1ccccc1Cl`, the composite z-score is -0.0259.

As to `C=CCC(OC(C)=O)[C@@H]1[C@@H](N(Cc2cccc3ccccc23)C(=O)Cc2ccc(F)cc2)c2cc(OCCCO)ccc2N1C(=O)Cc1ccc2ccccc2c1` (some centres not stated), the composite z-score is -0.0881.

In turn, `CC(=O)NCCCC[C@@H]1NC(=O)[C@@H]2C[C@H](C(=O)NCCCCCNC(=O)CS)[C@H](c3ccc(O)cc3)N2C1=O` returned a composite z-score of -0.282.

Compound `C[N+](C)(C)CCCCNC(=O)[C@@H]1C[C@@H]2C(=O)N3CCC[C@H]3C(=O)N2[C@@H]1c1cccc(OCCO)c1` showed a composite z-score of -0.199.

For `O=C(NCC(O)CO)[C@]1(Cc2ccccc2)N=C(c2ccc(OCCCO)cc2)O[C@@H]1c1ccccc1` (some centres not stated), the composite z-score stood at 0.101.

Compound `COC(=O)Cn1c(C(=O)N2CCCC2)cc2c1C[C@H]1CN(C(=O)c3ccccc3)[C@@](Cc3ccccc3)(C(=O)OC)[C@@H]21` registered a composite z-score of -0.0647.

In turn, `CCOC(=O)[C@H]1C/C=C/C[C@H](C(=O)OCC)C(=O)O[C@H]2[C@@H](OC)O[C@H](CO)[C@@H](OC(=O)Nc3ccc(Br)cc3)[C@@H]2OC1=O` gave a composite z-score of -0.122.

Compound `CO[C@@H]1COC(=O)[C@@H]2CCCN2C(=O)CC=C[C@@H](C)[C@H](OC)COC(=O)[C@@H]2CCCN2C(=O)CC=C[C@H]1C` showed a composite z-score of -0.0699.

Regarding `COCCOC(=O)N1C(=O)[C@@]2(c3cc(C#CCCO)ccc31)[C@H](c1ccc(O)cc1)N1[C@H](c3ccccc3)[C@H](c3ccccc3)OC(=O)[C@H]1[C@@H]2C(=O)Nc1nc2ccccc2s1`, the composite z-score amounted to 0.272.

`COc1cc2c(cc1OC)CN(C(=O)[C@@H]1[C@H]3C(=O)O[C@H](c4ccccc4)[C@H](c4ccccc4)N3[C@H](c3ccccc3OCCO)[C@@]13C(=O)Nc1ccccc13)CC2` registered a composite z-score of 0.746.

In turn, `COc1ccc([Si](C)(C)[C@H]2[C@H](CCO)O[C@@]3(C(=O)N(Cc4ccc(N5CCCCC5=O)cc4)c4ccccc43)[C@@H]2C)cc1` registered a composite z-score of 0.25.

The compound `CCCCO[C@H]1C[C@H]2C(Br)=C[C@@]1(CO)C(=O)[C@]21CO1` came in with a composite z-score of -0.0647.

In the case of `CCOC(=O)C[C@H]1[C@H](OC(=O)c2ccccc2-c2ccccc2)[C@@H](NC(=O)C2CCCCC2)c2cc(OCCCO)ccc2N1C(=O)c1ccccc1`, the composite z-score was -0.0647.

`CO[C@H]1COC(=O)[C@H](C)NC(=O)CC=C[C@@H](C)[C@H](NS(=O)(=O)c2ccc(C)cc2)COC(=O)[C@@H](OCc2ccccc2)C=C[C@@H]1C` returned a composite z-score of -0.0932.

`CC(C)CNC(=O)[C@@]1(C)c2ccccc2C(=O)N(Cc2ccc(OC(F)(F)F)cc2)[C@H]1c1ccc(CO)cc1`: the composite z-score is -0.241.

Turning to `CC(C)C[C@@H]1NC(=O)[C@H]2C[C@@H](C(=O)NCCCCCC[N+](C)(C)C)[C@@H](c3ccc(O)cc3)N2C1=O`, the composite z-score was -0.126.

Consider `C=CC[C@@]1(C(=O)NCC(O)CO)N=C(c2ccc(OCCCO)cc2)O[C@@H]1c1ccccc1CN=[N+]=[N-]` (some centres not stated), for which the composite z-score was -0.105.
